# Data reported in PubChem BioAssay.
# Molecular target: Alpha-bungarotoxin (Bungarus multicinctus) (UniProt P60615)
# Experiment: compounds binding labelled alpha-BTX control protein – biochemical, small-molecule microarray, Alexa647 label, 635/667 nm fluorescence, artefact control for SMM control protein annotation, profiling panel (AID 1117)
# Conditions: alpha-BTX-A647 binding fluorescence, higher = more signal
# Sequence of Alpha-bungarotoxin (Bungarus multicinctus) (P60615 whole entry, looked up): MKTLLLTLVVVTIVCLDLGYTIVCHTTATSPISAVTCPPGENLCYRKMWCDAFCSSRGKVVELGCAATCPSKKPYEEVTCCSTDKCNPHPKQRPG
row,Compound,composite z-score
1,CCOC(=O)C[C@H]1[C@H](OC(=O)c2ccccc2-c2ccccc2)[C@@H](NC(=O)c2ccccc2)c2cc(OCCCO)ccc2N1C(=O)Cc1ccc(OC)cc1,0.66
2,C=CCC(OC(C)=O)[C@@H]1[C@@H](N(Cc2ccc(-c3cccc(C(F)(F)F)c3)o2)C(=O)c2cccc3ccccc23)c2cc(OCCCO)ccc2N1C(=O)c1ccc(-c2ccccc2)cc1 (stereo not given in full),0.143
3,C[C@H]1ON(c2ccccc2)[C@@H](c2ccccc2)[C@@H]1C(=O)N1C(=O)OC[C@@H]1c1ccccc1,-0.1
4,COCCOC(=O)N1C(=O)[C@@]2(c3cc(C#CCNC(N)=O)ccc31)[C@H](C(N)=O)[C@H]1C(=O)O[C@H](c3ccccc3)[C@H](c3ccccc3)N1[C@@H]2c1ccc(OCCO)cc1,0.617
5,CCCC=C(CCC)[C@@H](NS(=O)(=O)c1cccc2cccnc12)c1ccc(C(=O)OC)cc1,-0.0527
6,CCOC(=O)C1=CC[C@@H](c2ccccc2)N(S(=O)(=O)c2ccc(C)cc2)[C@H]1C=C(C)C,0.162
7,C#CCNS(=O)(=O)N(C)C,0.601
8,O=C1O[C@H](c2ccccc2)[C@H](c2ccccc2)N2[C@H]1[C@@H](C(=O)N1CCN(c3ncccn3)CC1)[C@]1(C(=O)Nc3ccc(C#CCCO)cc31)[C@H]2c1ccc(OCCO)cc1,0.554
9,COCCOC(=O)N1C(=O)[C@@]2(c3cc(C#CC4(O)CCCCCC4)ccc31)[C@H](C(=O)N1CCN(c3ncccn3)CC1)[C@H]1C(=O)O[C@H](c3ccccc3)[C@H](c3ccccc3)N1[C@@H]2c1ccc(O)cc1,1.61
10,Cc1cc(C)c(C(O)C2C=CC3C(=O)N(c4ccccc4)C(=O)C3N2Nc2ccc([N+](=O)[O-])cc2)c(C)c1 (stereo not given),2.19
11,Cc1ccc(S[C@]2(C(=O)O)CC(=O)N(C3CCCCC3)[C@@H]2c2ccc(CO)cc2)cc1,0.842
12,CCOc1cc(C(O)C2C=CC3C(=O)NC(=O)C3N2Nc2ccccn2)ccc1O (stereo not given),0.297
13,CC(=O)NCCCC[C@@H]1NC(=O)[C@@H]2C[C@H](C(=O)NCCCC[N+](C)(C)C)[C@H](c3cccc(OCCO)c3)N2C1=O,-0.08
14,COc1ccc([Si](C)(C)[C@@H]2[C@@H](CC(=O)N(CCO)Cc3ccccc3)O[C@]3(C(=O)N(Cc4ccc(N5CCOC5=O)cc4)c4ccccc43)[C@H]2C)cc1,0.989
15,COC(=O)[C@]1(Cc2ccccc2CN=[N+]=[N-])N=C(c2ccc(OCCCO)cc2)O[C@@H]1c1ccccc1CN=[N+]=[N-],1.48
16,CN(C)C(=O)[C@]1(Cc2ccccc2N=[N+]=[N-])N=C(c2ccc(OCCCO)cc2)O[C@@H]1c1ccccc1CN=[N+]=[N-],0.564
17,CC(C)(C)OC(=O)CC[C@@]1(C(=O)N2CCCCC2)N=C(c2ccc(OCCCO)cc2)O[C@@H]1c1ccccc1CN=[N+]=[N-],2.27
18,CCN(CC)c1ccc(N2CC=CC34O[C@@H]5/C=C\CCCOC(=O)C5[C@H]3C(=O)N(CCCCCO)[C@@H]4C2=O)cc1 (stereo not given in full),-1.04

row,Compound,composite z-score
1,[N-]=[N+]=Nc1ccccc1C[C@]1(C(=O)NCCN2CCOCC2)N=C(c2ccc(OCCCO)cc2)O[C@H]1c1ccccc1N=[N+]=[N-],1.12
2,COC(=O)[C@]1(Cc2ccccc2CN=[N+]=[N-])N=C(c2ccc(OCCCO)cc2)O[C@@H]1c1ccccc1,1.13
3,COCCOC(=O)N1C(=O)[C@@]2(c3cc(C#Cc4ccc(OC)cc4)ccc31)[C@H](C(=O)N1CCc3cc(OC)c(OC)cc3C1)[C@H]1C(=O)O[C@H](c3ccccc3)[C@H](c3ccccc3)N1[C@@H]2c1ccc(O)cc1,1.78
4,COCCOC(=O)N1C(=O)[C@@]2(c3cc(C#CCCO)ccc31)[C@H](C(=O)NC[C@H](O)c1ccccc1)[C@H]1C(=O)O[C@H](c3ccccc3)[C@H](c3ccccc3)N1[C@@H]2c1ccccc1OCCO,0.784
5,COc1ccccc1CN1C(=O)c2ccccc2[C@@H](C(=O)NCC(C)C)[C@@H]1c1ccc(CO)cc1,-0.544
6,C=CCN1C(=O)[C@@]2(O[C@@H](CCn3cc([C@H](O)c4ccccc4)nn3)[C@H]([Si](C)(C)c3ccc(OC)cc3)[C@H]2C)c2cc(NC(=O)c3ccc(OC)cc3)ccc21,0.627
7,O=C(O)[C@]1(CCS(=O)(=O)c2ccccc2)N=C(c2ccc(OCCCO)cc2)O[C@@H]1c1ccccc1,-0.0315
8,CN(C)CCCN1C(=O)[C@@]2(Cc3ccccc31)c1ccccc1C(=O)N(Cc1ccccc1)[C@H]2c1ccc(CO)cc1,0.648
9,COC(=O)C(CC#Cc1ccc2c(c1)[C@]1(C(=O)N2)[C@H](c2ccc(O)cc2)N2[C@H](c3ccccc3)[C@H](c3ccccc3)OC(=O)[C@H]2[C@@H]1C(N)=O)C(=O)OC,-1.83
10,O=C1C2C=CC(C(O)c3ccc(Br)cc3)N(Nc3ccccc3)C2C(=O)N1c1ccccc1 (stereo not given),1.2
11,O=C(O)[C@@]1(Cc2ccccc2)COC(c2ccc(OCCCO)cc2)=N1,-0.47
12,COC(=O)c1ccc(OC)c(/C=C\CC(CCc2ccccc2)OC(=O)c2ccncc2)c1 (stereo not given),1.65
13,COC(=O)[C@@]1(Cc2ccc(OC)cc2)[C@H]2c3cc(C(=O)N4CCCC4)n(CCc4ccc(O)c(OC)c4)c3C[C@H]2CN1C(=O)c1ccccc1,0.184
14,C[N+](C)(C)CCCC[C@@H]1NC(=O)[C@H]2C[C@@H](C(=O)NCCCCCCN)[C@@H](c3cccc(OCCO)c3)N2C1=O,0.995
15,COC(=O)[C@]1(Cc2ccccc2N=[N+]=[N-])N=C(c2ccc(OCCCO)cc2)O[C@@H]1c1ccccc1,0.41
16,CC(C)N1C(=O)c2ccccc2[C@](C)(C(=O)O)[C@@H]1c1ccc(CO)cc1,0.468
17,COc1ccc(C(=O)Nc2ccc3c(c2)[C@]2(O[C@@H](CCO)[C@H]([Si](C)(C)c4ccc(OC)cc4)[C@H]2C)C(=O)N3Cc2ccccc2)cc1,0.375
